About 83,000 compounds went through this panel and 20% of them were active in at least one assay; those are over-represented in the sample as a whole.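 A percent growth of 40 corresponds to 60% growth inhibition; 0 means no net growth; -100 means all cells died. Active threshold: below 10.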 Active and inactive are the calls of the source.

The assay concerns NCI-H23 lung. The assay can be described thus: NCI-60 one-dose screen, 48 h (100 = growth as untreated, 0 = no growth, -100 = all killed). As to conditions: 10 µM.
Consider `O=C1Cc2cc(CCN3CCN(c4nsc5ccccc45)CC3)c(Cl)cc2N1`, for which the growth is 102% (inactive).

As to `Nc1ccccc1NC(=O)c1ccc(CCCC(=O)Nc2ccc(C3CC3N)cc2)cc1` (stereo not given), the growth was 37.2% (inactive).

As for `CC(C)Cc1ccc([C@H](C)C(=O)O)cc1`, the growth is 105% (inactive).

In the case of `COc1cc2c3c(n(C4CCN(C)CC4)c(=O)c2cc1OC)-c1cc2c(cc1C3=O)OCO2`, the growth is 52.4% (inactive).

Turning to `CN(C)c1nc(N)c2nccnc2n1`, the growth is 87.9% (inactive).

Take `COc1ccc(CCN2CCC(Nc3nc4ccccc4n3Cc3ccc(F)cc3)CC2)cc1`: the growth was 47.1% (inactive).

Consider `CNC(=O)c1c(I)c(NC(C)=O)c(I)c(C(=O)O)c1I`, for which the growth was 97.5% (inactive).

With `C[C@H]1[C@H](OC(=O)CCC(=O)O)O[C@@H]2O[C@]3(C)CC[C@H]4[C@H](C)CC[C@@H]1[C@@]24OO3`, the growth was 19.9% (inactive).

Regarding `Nc1cc(-c2ccncc2)c[nH]c1=O`, the growth was 102% (inactive).

As to `COc1ccc2c(c1)C(CC(=O)NN)CCC2` (stereo not given), the growth is 92.7% (inactive).

As to `CCCCc1oc2ccccc2c1C(=O)c1cc(I)c(OCCN(CC)CC)c(I)c1`, the growth was -38.9% (active).

On to `Clc1ccc2c(c1)C(N1CCNCC1)=Nc1ccccc1O2`, for which the growth is 64.4% (inactive).

`COc1ccc(Cc2cnc(N)nc2N)cc1OC`: the growth is 96.8% (inactive).

On to `COc1ccc(C(=O)CSc2nc(-c3cc(OC)ccc3OC)cc(-c3ccc(OC)cc3)c2C#N)cc1`, for which the growth was 91.6% (inactive).

On to `Nc1ccc(-c2cccs2)cc1NC(=O)c1ccc(CCCC(=O)Nc2ccc(C3CC3N)cc2)cc1` (stereo not given), for which the growth is 86.3% (inactive).

On to `CCCCCOC(=O)Nc1nc(=O)n(C2O[C@H](C)[C@@H](O)[C@H]2O)cc1F` (stereo not given in full), for which the growth was 95.3% (inactive).

Take `C[C@@H](O)[C@H]1C(=O)N2C(C(=O)O)=C(SCCN=CN)C[C@H]12`: the growth is -1.59% (active).

Take `CCCCC(CC)CN=C(N)NC(N)=NCCCCCCN=C(N)NC(N)=NCC(CC)CCCC` (stereo not given): the growth was -80% (active).

For the molecule `CO[C@H]1CC(O[C@@H]2/C(C)=C/C[C@@H]3C[C@@H](C[C@]4(C=C[C@H](C)[C@@H](C5CCCCC5)O4)O3)OC(=O)[C@@H]3C=C(C)[C@@H](O)[C@H]4OC/C(=C\C=C\[C@@H]2C)[C@]43O)O[C@@H](C)C1O[C@H]1C[C@H](OC)[C@@H](O)[C@H](C)O1` (stereo not given in full), the growth was -63.7% (active).

Regarding `CC1/C=C/C=C/C=C/C=C/C=C/C=C/C=C/C(O[C@@H]2O[C@H](C)[C@H](O)[C@@H](O)[C@@H]2N)CC(O)C(C(=O)O)C(O)CC(=O)CC(O)CC(O)CC(O)CC(=O)CCCC(=O)CC(=O)OC1C(C)CC(C)C(O)CC(=O)c1ccc(N)cc1` (stereo not given in full), the growth was -96.5% (active).

Take `S=C1N(c2ccccc2)CN(C2CCCCC2)CN1c1ccccc1`: the growth is 100% (inactive).

In the case of `C#C[C@]1(O)CCC2C3CCc4cc(OC5CCCC5)ccc4C3CC[C@@]21C` (stereo not given in full), the growth is 76.6% (inactive).

In the case of `CC(=O)[C@@]12O[C@](C)(c3ccccc3)O[C@@H]1CC1C3CCC4=CC(=O)CC[C@]4(C)C3CC[C@@]12C` (stereo not given in full), the growth was 54.4% (inactive).

As for `COc1ccc2nc3cc(Cl)ccc3c(Nc3cc(CN4CCCC4)c(O)c(CN4CCCC4)c3)c2n1`, the growth is -29.4% (active).

Consider `CCc1cc(Cl)c(OC)c(C(=O)NCC2CCCN2CC)c1O` (stereo not given), for which the growth was 85.5% (inactive).

With `CCOC(=O)c1sc2ncnc(Nc3ccc(NC(=O)Nc4ccc(Cl)cc4)cc3)c2c1C`, the growth is 52.2% (inactive).

With `Cc1cc(C(C#N)c2ccc(Cl)cc2)c(Cl)cc1NC(=O)c1cc(I)cc(I)c1O` (stereo not given), the growth is 10.4% (inactive).

With `COc1cc2c3c(n([C@@H]4CCOC4)c(=O)c2cc1OC)-c1cc2c(cc1C3=O)OCO2`, the growth is 22.8% (inactive).

Take `C[N+]1(CCCCC[N+]2(C)CCCC2)CCCC1`: the growth is 105% (inactive).

Regarding `C=C(NC(=O)C(=C)NC(=O)c1csc(C2=NC3c4csc(n4)C4NC(=O)c5csc(n5)C(C(C)(O)C(C)O)NC(=O)C5CSC(=N5)C(=CC)NC(=O)C(C(C)O)NC(=O)c5csc(n5)C3(CC2)NC(=O)C(C)NC(=O)C(=C)NC(=O)C(C)NC(=O)C(C(C)CC)NC2C=Cc3c(C(C)O)cc(nc3C2O)C(=O)OC4C)n1)C(N)=O` (stereo not given), the growth was 43.2% (inactive).

With `Nc1nc(Cl)nc2c1ncn2C1O[C@H](CO)[C@@H](O)[C@@H]1F` (stereo not given in full), the growth is -9.12% (active).

As for `CN1CCN(c2cc3c(cc2F)c(=O)c(C(=O)O)cn3-c2ccc(F)cc2)CC1`, the growth is 95.8% (inactive).

Regarding `CCC1NC(=O)c2cc(S(N)(=O)=O)c(Cl)cc2N1` (stereo not given), the growth is 108% (inactive).

Take `CC(=O)O[C@@]12CO[C@@H]1C[C@H](O)[C@@]1(C)C(=O)[C@H](O)C3=C(C)[C@@H](OC(=O)[C@H](O)[C@@H](NC(=O)OC(C)(C)C)c4ccccc4)C[C@@](O)([C@@H](OC(=O)c4ccccc4)C12)C3(C)C` (stereo not given in full): the growth was 31.8% (inactive).

Regarding `CCCc1nc(C(C)(C)O)c(C(=O)O)n1Cc1ccc(-c2ccccc2-c2nn[nH]n2)cc1`, the growth was 103% (inactive).

`Cc1cc(CC(C)CC(C)(C)C)n(O)c(=O)c1` (stereo not given) (tested in a mixture with another compound): the growth is 14.6% (inactive).

As for `CN1CCN(C2=Nc3ccccc3Oc3ccc(Cl)cc32)CC1`, the growth is 105% (inactive).

For the molecule `Cc1nc2n(c(=O)c1CCN1CCC(c3noc4cc(F)ccc34)CC1)CCC[C@@H]2O`, the growth is 92.1% (inactive).

As to `COc1cc2cc(Oc3ccc(NC(=O)c4cccc(C(F)(F)F)c4)cc3)c(C)nc2cc1OC`, the growth was 27.1% (inactive).

For the molecule `CCOC(=O)c1sc2ncnc(Nc3ccc4c(cnn4C(=O)Nc4ccccc4)c3)c2c1C`, the growth was 60.6% (inactive).

Values taken from PubChem BioAssay (NCI).
